Active and inactive are the calls of the source.

The source of these data is PubChem BioAssay.

The test system of assay [1] is PRMT1 (protein arginine N-methyltransferase 1). Put plainly: small molecules binding arginine methyltransferase PRMT1 – biochemical, small-molecule microarray, 635 nm fluorescence, primary screen (AID 1088).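 Also: binding of Prmt1 protein to compounds spotted on small-molecule microarray slides.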 The following applies: higher = more signal.
Assay [2] is described as follows: growth effects on S. cerevisiae YJM789 – YJM789 clinical isolate, OD600, 24 h, basal, primary screen (AID 1089).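 Also: growth of clinical yeast isolate S. cerevisiae YJM 789 seeded 1000 cells per well; test concentration not given here.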 The following applies: higher = more signal, called active from +8 up or from −8 down.
A short description of assay [3]: S. pombe growth modifiers, basal conditions – strain 972, OD600, 24 h, no modulator, primary screen (AID 1090).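 Also: basal condition with compound alone and no growth modifier present; test concentration not given here.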 The following applies: S. pombe 972 growth, higher = more signal, called active from +8 up or from −8 down.
The nature of assay [4]: budding yeast growth modifiers under rapamycin – strain BY4716, OD600, 96 h, primary screen (AID 1091). Also: test concentration not given here. The following applies: S. cerevisiae BY4716 + rapamycin, higher = more signal, called active from +8 up or from −8 down.
Assay [5] addresses Torsin-1A-interacting protein 2 (Homo sapiens) (UniProt Q8NFQ8). In words: small molecules binding lysate-expressed LULL1 – cell lysate, human LULL1 lysate, 635/667 nm fluorescence, primary screen (AID 1092).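 Also: probe is lysate of COS7 cells overexpressing human LULL1; score merges per-feature 667 nm fluorescence with signal-to-noise.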 The following applies: small-molecule microarray, hLULL1 lysate binding, 635 nm fluorescence; higher = more signal.
A short description of assay [6]: optical density change of DRC41 E. coli – strain DRC41, OD650, 24 h, E. coli filamentation project, primary screen (AID 1093).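 Also: MC1000 strain lacking acrAB efflux and sulA so SOS filamentation is blocked; test concentration not given here.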 The following applies: E. coli DRC41 growth, higher = more signal, called active from +8 up or from −8 down.
Assay [7] in a line: probe aLefty2 binding to arrayed compounds – biochemical, biotinylated probe, 635/667 nm fluorescence, primary screen (AID 1094).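 Also: score merges spot fluorescence near 667 nm with spot signal-to-noise ratio.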 The following applies: small-molecule microarray, higher = more signal.
Assay [8] deals with Noggin (protein binding on small-molecule microarray). In words: small molecules binding Noggin protein – biochemical, 635/667 nm fluorescence, primary screen (AID 1095).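 Also: score merges 667 nm feature fluorescence with signal to noise over triplicate slides.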 The following applies: 635 nm fluorescence, higher = more signal.
For assay [9], the target named is Neurogenic locus notch homolog protein 3 (Homo sapiens) (UniProt Q9UM47). Put plainly: small molecules binding NOTCH3 protein – biochemical, 635/667 nm fluorescence, primary screen (AID 1096). The following applies: small-molecule microarray, 635 nm fluorescence, higher = more signal.
Assay [10] is described as follows: probe aEGFR binding to arrayed compounds – biochemical, biotinylated probe, 635/667 nm fluorescence, primary screen (AID 1097).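 Also: probe is a biotinylated anti-EGFR antibody binding compounds printed on slides; score combines fluorescence near 667 nm and signal to noise of each spot.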 The following applies: small-molecule microarray, higher = more signal.
Assay [11] has as its system Plasmodium falciparum Sir2 (PF13_0152, Sir2A). In words: Plasmodium falciparum Sir2A binding compounds – biochemical, small-molecule microarray, 635 nm fluorescence, primary screen (AID 1098).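 Also: score merges spot fluorescence intensity with its signal-to-noise ratio.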 The following applies: fluorescence 635 nm, higher = more signal.
A short description of assay [12]: probe aDKK1 binding to arrayed compounds – biochemical, biotinylated probe, 635/667 nm fluorescence, primary screen (AID 1099).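 Also: score merges 667nm spot fluorescence with signal to noise across triplicate slides; reference of the scale not given here.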 The following applies: small-molecule microarray, higher = more signal.
Assay [13] can be described thus: probe aCHRDL2 binding to arrayed compounds – biochemical, biotinylated probe, 635/667 nm fluorescence, primary screen (AID 1100). The following applies: small-molecule microarray, higher = more signal.
Assay [14] in a line: change in splice reporter luminescence, either direction, cell-based, HEK293, spliceosome inhibition project, primary screen (AID 1101).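 Also: HEK293 cells carrying a splicing-competent luciferase reporter gene; test concentration not given here.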 The following applies: HEK293 splicing luciferase reporter, 24 h, higher = more signal, called active from +8 up or from −8 down. For orientation: Reporter assays use an easily measured gene product as a stand-in for the process of interest.
Assay [15] addresses Fibroblast growth factor 10 (Homo sapiens) (UniProt O15520). Put plainly: compounds binding fibroblast growth factor 10 – biochemical, small-molecule microarray, 635 nm fluorescence, primary screen (AID 1102). The following applies: FGF10 binding, fluorescence 635 nm, higher = more signal.
For assay [16], the system named is glycogen synthase kinase-3 (GSK3A per assay name; protocol says GSK3B). In words: compounds binding glycogen synthase kinase-3 – biochemical, small-molecule microarray, 635 nm fluorescence, GSK3A, primary screen (AID 1103). Also: the record names both GSK3A and GSK3B. The following applies: fluorescence 635 nm, higher = more signal.
Assay [17] addresses Epidermal growth factor receptor (Homo sapiens) (UniProt P00533). In words: compounds binding epidermal growth factor receptor – biochemical, small-molecule microarray, 635 nm fluorescence, primary screen (AID 1104).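 Also: score merges 667 nm emission intensity with spot signal to noise over triplicate slides.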 The following applies: EGFR binding, higher = more signal.
In assay [18] the target is Follistatin-related protein 3 (Homo sapiens) (UniProt O95633). In words: compounds binding follistatin-related protein 3 – biochemical, small-molecule microarray, 635 nm fluorescence, primary screen (AID 1105).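 Also: score merges emission near 667 nm and signal to noise per printed spot across three slides.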 The following applies: FSTL3 binding, higher = more signal.
The target in assay [19] is Dickkopf-related protein 1 (Homo sapiens) (UniProt O94907). In words: small molecules binding DKK1 protein – biochemical, small-molecule microarray, 635 nm fluorescence scan, primary screen (AID 1106).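 Also: score merges emission near 667 nm with signal to noise over three replicate slides.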 The following applies: higher = more signal.
The test system of assay [20] is Inhibin beta A chain (activin A). In words: small molecules binding activin A – biochemical, small-molecule microarray, 635 nm fluorescence scan, primary screen (AID 1107).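 Also: mouse activin A protein probed at 4.33 µg/mL on printed slides; score merges bound-protein fluorescence near 667 nm with spot signal-to-noise.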 The following applies: INHBA, higher = more signal.

Dickkopf-related protein 1 (Homo sapiens), sequence (O94907 whole entry, looked up): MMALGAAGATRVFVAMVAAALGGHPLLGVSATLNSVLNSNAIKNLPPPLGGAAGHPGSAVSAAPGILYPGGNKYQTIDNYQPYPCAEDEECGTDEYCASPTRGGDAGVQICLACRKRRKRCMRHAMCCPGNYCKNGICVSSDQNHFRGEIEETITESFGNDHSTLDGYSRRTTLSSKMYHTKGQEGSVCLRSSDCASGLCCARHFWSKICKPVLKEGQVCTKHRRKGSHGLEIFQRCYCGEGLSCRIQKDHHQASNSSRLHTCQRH
Neurogenic locus notch homolog protein 3 (Homo sapiens), sequence (Q9UM47 whole entry, looked up): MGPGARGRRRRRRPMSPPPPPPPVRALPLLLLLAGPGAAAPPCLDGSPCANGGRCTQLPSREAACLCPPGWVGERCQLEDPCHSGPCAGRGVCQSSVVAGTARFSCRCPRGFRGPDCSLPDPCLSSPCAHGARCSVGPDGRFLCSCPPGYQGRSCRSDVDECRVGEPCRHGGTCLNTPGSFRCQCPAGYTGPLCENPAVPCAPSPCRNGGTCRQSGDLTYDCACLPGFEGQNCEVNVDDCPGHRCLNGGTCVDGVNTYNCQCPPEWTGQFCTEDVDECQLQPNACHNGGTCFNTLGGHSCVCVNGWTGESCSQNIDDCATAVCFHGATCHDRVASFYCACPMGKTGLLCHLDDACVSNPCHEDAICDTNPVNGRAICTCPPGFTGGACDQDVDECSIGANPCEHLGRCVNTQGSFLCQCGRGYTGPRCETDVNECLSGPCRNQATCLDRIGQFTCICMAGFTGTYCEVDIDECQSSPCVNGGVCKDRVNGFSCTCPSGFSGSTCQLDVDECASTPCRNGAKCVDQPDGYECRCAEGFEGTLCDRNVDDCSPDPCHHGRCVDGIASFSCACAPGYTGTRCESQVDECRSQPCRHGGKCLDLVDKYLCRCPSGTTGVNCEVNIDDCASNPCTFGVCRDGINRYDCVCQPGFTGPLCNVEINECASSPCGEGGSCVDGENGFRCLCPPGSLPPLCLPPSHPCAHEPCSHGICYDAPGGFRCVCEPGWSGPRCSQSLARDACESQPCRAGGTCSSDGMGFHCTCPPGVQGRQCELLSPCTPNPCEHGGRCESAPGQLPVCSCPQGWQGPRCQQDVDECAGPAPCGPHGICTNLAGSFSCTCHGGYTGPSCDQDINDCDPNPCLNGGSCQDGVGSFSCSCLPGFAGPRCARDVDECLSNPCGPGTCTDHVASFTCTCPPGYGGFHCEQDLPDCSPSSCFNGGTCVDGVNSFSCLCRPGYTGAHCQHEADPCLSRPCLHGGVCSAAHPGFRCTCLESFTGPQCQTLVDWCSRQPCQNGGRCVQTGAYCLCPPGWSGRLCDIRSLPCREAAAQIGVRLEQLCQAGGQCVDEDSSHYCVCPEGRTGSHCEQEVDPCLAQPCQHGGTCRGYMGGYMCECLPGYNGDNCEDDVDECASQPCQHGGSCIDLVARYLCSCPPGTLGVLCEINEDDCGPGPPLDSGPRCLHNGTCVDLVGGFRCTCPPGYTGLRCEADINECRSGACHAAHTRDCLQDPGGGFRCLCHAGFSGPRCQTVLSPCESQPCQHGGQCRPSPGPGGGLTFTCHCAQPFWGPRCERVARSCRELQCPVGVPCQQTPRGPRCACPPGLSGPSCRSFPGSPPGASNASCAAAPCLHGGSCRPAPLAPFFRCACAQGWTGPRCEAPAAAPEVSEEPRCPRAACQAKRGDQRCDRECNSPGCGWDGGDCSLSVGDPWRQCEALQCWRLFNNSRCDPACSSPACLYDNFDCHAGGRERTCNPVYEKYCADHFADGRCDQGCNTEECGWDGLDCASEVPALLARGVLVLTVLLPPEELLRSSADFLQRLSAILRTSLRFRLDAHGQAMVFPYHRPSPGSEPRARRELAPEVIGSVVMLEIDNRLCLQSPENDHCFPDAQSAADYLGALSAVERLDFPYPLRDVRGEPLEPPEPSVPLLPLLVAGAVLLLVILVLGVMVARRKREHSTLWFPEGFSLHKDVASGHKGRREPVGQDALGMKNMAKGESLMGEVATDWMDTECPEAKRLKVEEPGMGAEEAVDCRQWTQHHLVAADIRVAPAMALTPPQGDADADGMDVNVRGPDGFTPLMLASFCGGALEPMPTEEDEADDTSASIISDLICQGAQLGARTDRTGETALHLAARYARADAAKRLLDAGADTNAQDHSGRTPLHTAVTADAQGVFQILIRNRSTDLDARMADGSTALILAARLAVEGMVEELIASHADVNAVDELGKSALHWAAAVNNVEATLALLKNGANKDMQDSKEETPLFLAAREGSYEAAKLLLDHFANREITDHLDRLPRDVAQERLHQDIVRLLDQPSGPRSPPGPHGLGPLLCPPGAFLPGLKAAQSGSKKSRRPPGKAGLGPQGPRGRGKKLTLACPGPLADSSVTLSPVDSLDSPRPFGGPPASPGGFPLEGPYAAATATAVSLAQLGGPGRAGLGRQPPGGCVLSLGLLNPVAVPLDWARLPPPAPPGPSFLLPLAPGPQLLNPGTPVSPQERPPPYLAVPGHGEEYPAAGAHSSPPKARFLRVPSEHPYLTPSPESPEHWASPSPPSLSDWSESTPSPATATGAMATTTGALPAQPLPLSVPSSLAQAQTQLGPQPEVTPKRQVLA
Fibroblast growth factor 10 (Homo sapiens), sequence (O15520 whole entry, looked up): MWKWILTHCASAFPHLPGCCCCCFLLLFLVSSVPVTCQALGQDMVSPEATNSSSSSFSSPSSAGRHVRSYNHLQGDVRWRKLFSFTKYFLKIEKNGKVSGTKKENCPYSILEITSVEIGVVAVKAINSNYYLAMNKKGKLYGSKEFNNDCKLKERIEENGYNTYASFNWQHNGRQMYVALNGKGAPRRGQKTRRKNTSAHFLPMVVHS
Epidermal growth factor receptor (Homo sapiens), sequence (P00533 whole entry, looked up): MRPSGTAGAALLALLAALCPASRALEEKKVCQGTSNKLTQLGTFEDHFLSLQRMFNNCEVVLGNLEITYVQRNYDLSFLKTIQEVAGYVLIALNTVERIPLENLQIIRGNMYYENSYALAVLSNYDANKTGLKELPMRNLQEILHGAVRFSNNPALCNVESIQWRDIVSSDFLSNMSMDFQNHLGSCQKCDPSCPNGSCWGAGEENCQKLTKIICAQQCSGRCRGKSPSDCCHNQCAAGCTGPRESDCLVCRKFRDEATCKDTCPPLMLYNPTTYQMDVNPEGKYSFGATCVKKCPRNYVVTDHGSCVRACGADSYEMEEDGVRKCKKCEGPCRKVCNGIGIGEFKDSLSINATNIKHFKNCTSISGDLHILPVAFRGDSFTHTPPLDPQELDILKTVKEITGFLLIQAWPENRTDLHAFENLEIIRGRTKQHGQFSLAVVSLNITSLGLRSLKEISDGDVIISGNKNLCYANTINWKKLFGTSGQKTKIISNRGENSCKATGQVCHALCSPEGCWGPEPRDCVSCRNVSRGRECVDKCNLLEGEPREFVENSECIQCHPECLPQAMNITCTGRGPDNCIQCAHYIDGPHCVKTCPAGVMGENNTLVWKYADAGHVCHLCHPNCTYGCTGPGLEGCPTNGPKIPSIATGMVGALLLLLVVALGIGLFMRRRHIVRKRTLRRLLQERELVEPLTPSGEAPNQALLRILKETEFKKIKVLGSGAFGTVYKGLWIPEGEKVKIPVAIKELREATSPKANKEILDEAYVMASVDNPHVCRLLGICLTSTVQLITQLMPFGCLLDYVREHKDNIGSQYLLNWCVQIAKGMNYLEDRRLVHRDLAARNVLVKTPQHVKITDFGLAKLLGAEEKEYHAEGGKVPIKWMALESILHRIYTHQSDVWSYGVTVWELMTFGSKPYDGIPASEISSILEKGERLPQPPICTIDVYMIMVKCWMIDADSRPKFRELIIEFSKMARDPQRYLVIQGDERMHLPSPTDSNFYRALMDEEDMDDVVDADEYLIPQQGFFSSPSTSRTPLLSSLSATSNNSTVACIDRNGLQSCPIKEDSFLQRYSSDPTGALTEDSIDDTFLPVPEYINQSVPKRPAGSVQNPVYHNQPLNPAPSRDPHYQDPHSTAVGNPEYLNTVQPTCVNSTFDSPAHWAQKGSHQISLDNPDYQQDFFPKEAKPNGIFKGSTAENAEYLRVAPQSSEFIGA
Follistatin-related protein 3 (Homo sapiens), sequence (O95633 whole entry, looked up): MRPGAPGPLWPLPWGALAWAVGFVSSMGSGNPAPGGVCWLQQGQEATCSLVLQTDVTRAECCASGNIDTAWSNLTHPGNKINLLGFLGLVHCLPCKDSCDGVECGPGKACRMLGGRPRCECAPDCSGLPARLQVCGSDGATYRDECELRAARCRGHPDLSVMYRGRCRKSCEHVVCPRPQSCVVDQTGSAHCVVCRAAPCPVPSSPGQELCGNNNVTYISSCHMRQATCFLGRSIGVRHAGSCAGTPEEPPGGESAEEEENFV
Torsin-1A-interacting protein 2 (Homo sapiens), sequence (Q8NFQ8 whole entry, looked up): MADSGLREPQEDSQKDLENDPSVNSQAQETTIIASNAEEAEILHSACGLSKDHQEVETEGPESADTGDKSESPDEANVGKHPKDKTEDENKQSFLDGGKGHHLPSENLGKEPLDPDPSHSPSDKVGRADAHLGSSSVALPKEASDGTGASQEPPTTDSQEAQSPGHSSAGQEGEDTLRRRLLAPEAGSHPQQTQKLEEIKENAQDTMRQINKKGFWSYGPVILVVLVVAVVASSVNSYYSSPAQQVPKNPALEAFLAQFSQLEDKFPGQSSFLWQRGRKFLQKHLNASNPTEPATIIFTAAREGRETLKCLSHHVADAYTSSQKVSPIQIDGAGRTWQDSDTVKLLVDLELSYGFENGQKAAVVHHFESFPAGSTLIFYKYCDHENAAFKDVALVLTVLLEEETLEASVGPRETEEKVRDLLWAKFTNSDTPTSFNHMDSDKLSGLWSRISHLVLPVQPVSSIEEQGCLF

Consider `C[C@@H]1CC[C@H]2C(=O)O[C@@H](Cc3ccccc3)CN2[C@H]1c1ccc(Br)cc1`, for which the composite z-score in assay [1] is 1.14; in [5], 1.16; in assay [7], -0.0258; in [8] it was 0.31; in assay [9], 0.22; in assay [10], -0.0485. For the same compound, the composite z-score is 0.666 in assay [11]; 0.14 in assay [12]; -0.246 in [13]; 0.383 in assay [15]; 0.177 in assay [16]; 0.389 in assay [17]. The results for the composite z-score in assay [18], in [19] and in [20] were 0.416, 0.783 and 0.619, respectively. Moreover, the z-score was 0.004 (inactive) in [2]; -2.36 (inactive) in assay [3]; -0.882 (inactive) in assay [4]; -0.529 (inactive) in assay [6]; -0.387 (inactive) in assay [14].
As for `COc1cccc([C@H]2Oc3ccc(OC)cc3C(=NOC[C@@H](C)[C@H](OCc3ccccc3)C(C)C)[C@@H]2O)c1`, the composite z-score in assay [1] was 0.169; in assay [5] it was 0.77; in [7] it was -0.341; in [8] it was 0.0758; in assay [9], 0.0869; in assay [10], 0.0229. In addition, the composite z-score is -0.0088 in assay [11]; 0.197 in [12]; 0.101 in assay [13]; 0.325 in [15]; 0.332 in [16]; -0.168 in assay [17]. Moreover, the results for the composite z-score in assay [18], in [19] and in assay [20] were 0.242, 0.304 and 0.0185, respectively. Moreover, the z-score in assay [2] is 0.0741 (inactive); in assay [3], 0.399 (inactive); in assay [4] it was 0.588 (inactive); in assay [6] it was -0.0364 (inactive); in assay [14], -0.171 (inactive).
Turning to `CCOC(=O)[C@H](Cc1ccccc1)NC(=O)CCC1CC(OC(=O)NCCc2ccc(F)cc2)CC2(CCCC(COC(=O)NCc3ccccc3)O2)O1` (stereo not given in full), the composite z-score is 1.56 in assay [1]; 0.999 in assay [5]; -0.0965 in assay [7]; 0.644 in [8]; 1.04 in assay [9]; -0.0146 in assay [10]. In addition, the composite z-score in assay [11] is 0.857; in [12], -0.208; in assay [13] it was -0.614; in assay [15] it was 1.16; in assay [16], 0.572; in assay [17], 0.33. Also, the composite z-score in [18] amounted to 0.76; in assay [19], 0.529; in assay [20], 0.0158. In addition, the z-score in assay [2] is -0.522 (inactive); in [3], 0.653 (inactive); in assay [4], 0.6 (inactive); in assay [6] it was 0.413 (inactive); in assay [14], 0.207 (inactive).
In the case of `CC(C)CON=C1C[C@@H](O)[C@@H](O)[C@@H]2[C@@H]3C(=O)N(C(C)(C)C)C(=O)[C@@H]3CC[C@H]12`, the composite z-score in [1] was 0.829; in assay [5], 1.96; in assay [7], 0.0577; in assay [8], -0.316; in assay [9] it was -0.562; in assay [10] it was -0.0966. Besides, the composite z-score is 0.801 in assay [11]; 0.454 in [12]; 0.562 in [13]; -0.294 in assay [15]; -0.516 in assay [16]; -0.205 in assay [17]. Moreover, the composite z-score in assay [18] is -0.743; in assay [19], -0.82; in assay [20], -0.576. Further, the z-score was -0.318 (inactive) in assay [2]; 0.674 (inactive) in assay [3]; 0.0851 (inactive) in assay [4]; 0.573 (inactive) in assay [6]; 0.886 (inactive) in assay [14].
With `CC(=O)OC[C@H]1O[C@H](CC=NO[C@H](C)c2cn([C@H](CO)Cc3ccccc3)nn2)C=C[C@@H]1OC(C)=O`, the composite z-score in assay [1] is 1.34; in [5] it was 1.06; in assay [7], -0.0998; in assay [8], 0.61; in assay [9] it was 1; in assay [10], 0.009. Besides, the composite z-score in assay [11] was 0.95; in assay [12], -0.154; in [13], -0.357; in assay [15] it was 0.945; in assay [16], 0.926; in assay [17], 0.569. Further, the results for the composite z-score in assay [18], in [19] and in assay [20] were 0.995, 1.43 and -0.143, respectively. The z-score in assay [2] was 1.36 (inactive); in assay [3], 1.34 (inactive); in assay [4], 1.4 (inactive); in assay [6], 0.655 (inactive); in assay [14], 0.67 (inactive).
